Tb PYK inh – qHTS of Trypanosoma Brucei Inhibitors; TbPYK enzyme, Kinase-Glo Plus ATP luminescence, 45 min; AID 624173, 2012; Potency, µM (series often up to 76.8 µM), without a hit: at the highest dose activity, negative = inhibition, actives largely listed as inhibitors; pyruvate kinase (Trypanosoma brucei), Q57TT1; 410,000 tested, 0.12% active; note: potency is the fitted concentration of half-maximal effect; % is set by controls: 0 for no effect and ±100 for the full control effect; nearly all actives have a fitted effect of over 50% in size
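Screened from lowest to highest concentration, compounds were pinned into TbPYK/substrate mixtures, and ADP (130 uM final) was added. Plates sat at room temperature for 45 min prior to Kinase-Glo Plus detection by luminescence.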
CHX counter – Cycloheximide Counterscreen for Small Molecule Inhibitors of Shiga Toxin; AID 2314, 2010; max response, %; cell reporter, cycloheximide protein synthesis inhibition counterscreen; 300,000 tested, 12% active; in the data active = max response mostly above about 13%, no sharp cut-off; inactive = mostly below about 14%; note: read at 38.3 µM for the half of the compounds with a filed dose; 0% is about no effect
Shiga toxin inh – A qHTS for Small Molecule Inhibitors of Shiga Toxin | Vero cells, Shiga toxin protein synthesis inhibition reporter | inhibition, % at 38.7 µM | 290,000 tested, 9.2% active; in the data active = inhibition mostly above about 28%, no sharp cut-off; inactive = mostly below about 43%; note: 0% is about no effect
FBPA Giardia inh – qHTS Assay for Inhibitors of Fructose-1,6-bisphosphate Aldolase from Giardia Lamblia | purified Giardia FBPA | Potency, µM (top dose mostly 59.6 µM), inactives show at the top dose activity, negative = inhibition, hits mostly inhibitors | A8B2U2 | 290,000 tested, 0.71% active; note: potency is the fitted concentration of half-maximal effect; % is set by controls: 0 for no effect and ±100 for the full control effect; nearly all actives have a fitted effect of over 55% in size
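40 nM FBPA preincubated 10 min at RT with compound (up to 57.5 uM final), then substrate plus GAPDH/TPI/NAD/arsenate coupling and diaphorase/resazurin added. Fluorescence read after 20 min at RT, 525/598 nm.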
LmPK inhibitor – qHTS Assay for Inhibitors of Leishmania Mexicana Pyruvate Kinase (LmPK) | Q27686 | purified LmPK, Kinase-Glo ATP luminescence, 1 h | Potency, µM (doses to about 57.5 µM), inactives show at the top dose activity change, negative = inhibition, actives largely listed as inhibitors | 290,000 tested, 0.37% active | AID 1721, 2009; note: potency is the fitted concentration of half-maximal effect; % is set by controls: 0 for no effect and ±100 for the full control effect
Target sequence (Q27686 whole entry, looked up): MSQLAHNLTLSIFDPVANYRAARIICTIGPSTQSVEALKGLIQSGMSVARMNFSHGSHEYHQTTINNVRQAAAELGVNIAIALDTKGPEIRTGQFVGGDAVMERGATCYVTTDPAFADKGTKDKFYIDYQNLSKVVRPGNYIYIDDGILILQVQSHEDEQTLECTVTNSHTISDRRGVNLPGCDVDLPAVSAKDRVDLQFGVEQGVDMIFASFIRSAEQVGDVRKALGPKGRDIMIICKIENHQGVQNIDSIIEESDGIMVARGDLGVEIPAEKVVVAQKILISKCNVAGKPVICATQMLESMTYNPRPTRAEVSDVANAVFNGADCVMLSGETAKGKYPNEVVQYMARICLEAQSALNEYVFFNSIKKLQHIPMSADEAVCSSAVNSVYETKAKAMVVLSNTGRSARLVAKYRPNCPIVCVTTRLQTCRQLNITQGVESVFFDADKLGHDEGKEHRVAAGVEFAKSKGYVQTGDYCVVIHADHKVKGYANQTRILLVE
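Purified LmPK (0.1 nM) converted ADP (0.1 mM) to ATP with PEP (0.5 mM) in imidazole buffer pH 7.2 with KCl and MgCl2, 1 h at room temperature. ATP was read by Kinase-Glo luminescence; data normalized to uninhibited and no-enzyme controls.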
RE007 growth inh – qHTS Assay for Inhibitors of the HIV-1 protein Vpr | S. pombe RE007 Vpr strain, BacTiter-Glo ATP luminescence, 24 h | Potency, µM (highest dose often 92.2 µM), for the others: top-dose activity change, negative = less growth, hits mostly inhibitors | 360,000 tested, 0.21% active | AID 651644, 2012; active = well fitted falling curve with a large enough effect; inconclusive = small, poorly fitted or top-dose-only effect; inactive = no such curve, though single readings can be large or run the other way; note: potency is the fitted concentration of half-maximal effect; % is set by controls: 0 for no effect and ±100 for the full control effect; nearly all actives have a fitted effect of over 50% in size
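Fission yeast strain RE007, carrying one chromosomally integrated HIV-1 vpr copy, was seeded at OD 0.01 in PMG+AL medium with 23 nL pinned compound. After 24 h at 30 °C and 99% humidity, viability was read by BacTiter-Glo luminescence.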
* hit, by the source's call; i = inactive; ? = inconclusive; / = no result given; + = active, no number; [ ] = remark or other dose. This is one part of a sample in which hits are shown more often than they occur. Unless noted, calls come from the whole dose curve; as a rule, active = well fitted curve in the direction sought with a large enough effect; inconclusive = small, poorly fitted or top-dose-only effect, or another doubt; inactive = no such curve, though single readings can be large; an effect the other way counts as inactive or inconclusive.

SMILES	Tb PYK inh	CHX counter	Shiga toxin inh	FBPA Giardia inh	LmPK inhibitor	RE007 growth inh
O=C(CCc1c[nH]c2ccccc12)N1CCCC1	2.0%	-3.2	13.5	-14.8%	0.2%	-9.8%
COc1ccc(NS(=O)(=O)c2ccc3c(c2)CC(C)N3C(C)=O)c(OC)c1 (centres undefined)	1.7%	/	/	/	/	/
O=C(Nc1ccccc1-c1ccccc1)C1CCC1	3.4%	26.3*	53.4	5.3%	-1.7%	11.9%
O=C(N/N=C/c1ccc([N+](=O)[O-])cc1)c1ccc2nc[nH]c2c1	-11.8%	2.2	20.3	-0.8%	0.0%	17.7%
COc1cccc(-c2nnn(CCc3nn[nH]n3)n2)c1	1.1%	-3.0	8.2	-6.5%	-0.7%	0.0%
c1ccc(CSc2nnnn2-c2ccc3c(c2)OCCO3)nc1	0.8%	21.4*	42.9	-0.5%	9.6%	5.2%
CCOc1ccc(C(C)NC(=O)c2ccc3c(c2)NC(=O)C(C)S3)cc1OCC (centres undefined)	8.9%	/	/	/	/	2.0%
N#CCn1cnc2sc(-c3ccccc3)cc2c1=O	0.6%	26.8*	58.2	3.7%	0.5%	20.0%
COc1ccccc1NC(=O)COc1ccc(Br)cc1CO	2.0%	21.4	14.9	1.5%	2.4%	-20.7%
COc1ccc(/C(C)=N/Nc2nncc3ccccc23)cc1	-0.7%	27.1*	62.6*	6.2%	-15.5%	0.3%
COc1cccc(Cn2c(C(C)n3c(-c4cnccn4)nc4ccccc43)nc3ccccc32)c1 (centres undefined)	/	/	/	/	/	-4.4%
Cc1ccc2nc(NCc3ccco3)c(C=NCc3ccco3)c(=O)n2c1	0.1%	11.8*	22.2	-8.7%	3.4%	1.3%
OCCC1CN(Cc2cc3c(cc2Cl)OCO3)CCN1Cc1ccccc1 (centres undefined)	-7.6%	-1.5	-12.7	1.5%	-0.9%	1.2%
CCc1ccccc1NC(=S)N1N=CCC1c1ccccc1 (centres undefined)	-0.1%	16.5*	54.8	-15.1%	2.4%	-2.1%
Cc1cc(NC(=O)Cc2ccsc2)ccc1Br	-5.0%	32.8*	68.8*	-3.2%	1.6%	17.3%
N#Cc1cc(-c2ccccc2)nn1-c1ccccc1	14.1µM*	19.1	16.0	?	25.1µM*	-20.0%
Nc1ccc(-c2nc3ccc(N)cc3o2)cc1	-24.1%	39.5*	35.1	-8.9%	-17.0%	-22.2%
Cc1ccc(S(=O)(=O)N2CCCc3cc(NS(=O)(=O)c4ccc(C)c(C)c4)ccc32)cc1	-0.7%	/	/	/	/	/
O=C1C=CC(=O)c2c(O)c(N3CCN(CCO)CC3)c(Cl)c(O)c21	?	/	/	/	/	63.1µM*
COc1ccc(CCNC(=S)Nc2ccccc2C)cc1	-12.2%	-2.6	-20.0	-2.2%	6.8%	6.7%
COC(=O)c1ccccc1NC(=O)Cn1cc(S(=O)(=O)Cc2ccccc2F)c2ccccc21	-14.1%[15.4 µM]	/	/	/	/	/
CCN1C(=O)/C(=C\N2CCCc3ccccc32)SC1=S	1.9%	-2.9	40.5	-12.1%	4.3%	12.9%
CSc1ccc(CN2CCC(C)(Oc3cnc(Cl)c4ccccc34)C2)cc1 (centres undefined)	0.6%	/	/	/	/	-26.6%
O=C(C1CCC1)N1CCc2cc(S(=O)(=O)NCCc3ccccc3)ccc21	2.3%	/	/	/	/	/
CC(=O)c1c(C)[nH]c(C(=O)CSc2nc3ccc(C)cc3[nH]2)c1C	-11.0%	8.4	16.0	?	1.8%	-7.3%
SMILES	Tb PYK inh	CHX counter	Shiga toxin inh	FBPA Giardia inh	LmPK inhibitor	RE007 growth inh
CN(Cc1ccc(F)cc1)C(=O)CCc1nnc(-c2ccccc2)o1	1.3%	46.8*	107.6*	2.1%	8.7%	-2.4%
Cc1cc([N+](=O)[O-])nn1CC(=O)N/N=C/c1ccccc1O	-0.6%	23.8*	57.5*	15.1%	-0.6%	-1.2%
COc1cccc(OCc2cc(C(=O)N3CCNC(=O)C3Cc3ccccc3)no2)c1 (centres undefined)	4.2%	40.0*	74.2*	1.2%	0.5%	-6.5%
COc1ccc(C(=O)O/N=C(\N)c2ccccc2Cl)cc1OC	-14.1%	33.2*	158.8*	-1.5%	1.7%	15.9%
COc1ccccc1CN(C)CC(=O)Nc1ccc(Cl)cc1C(F)(F)F	-11.1%	14.8*	13.0	?	-8.6%	-12.3%
O=C1CCCN1CCC(=O)N1CCCC(Nc2ccc(F)c(F)c2)C1 (centres undefined)	-6.1%	12.9	32.7*	/	-6.0%	1.7%
Cc1cc(C)n(CCc2nc(-c3ccc(C(C)(C)C)cc3)cs2)n1	5.4%	0.0	7.0	-2.5%	1.0%	-12.3%
CCOC(=O)c1cnc2c(-c3ccccc3)c(C)nn2c1N	-2.8%	-1.6	-5.2	3.9%	2.1%	-15.6%
N#C/C(=C\c1cccnc1)c1nc2ccccc2[nH]1	-6.7%	36.2*	57.4*	-8.6%	-3.7%	-11.1%
CC(C)CNC(=S)NC(=O)c1csc([N+](=O)[O-])c1	8.6%	10.6	10.9	-4.0%	-4.1%	?
CCC(C)NC(=O)c1ccc(CSCc2ccccc2Cl)o1 (centres undefined)	-11.4%	23.2*	28.8	-11.7%	5.5%	9.0%
CCOC(=O)N1CCN(C(=O)COc2ccc3c(c2)C(=O)CC(C)(C)O3)CC1	2.1%	-3.0	-5.6	2.2%	0.4%	-1.1%
CSc1ccc(/C=N/N2CCN(Cc3ccccc3)CC2)cc1	5.0%	30.0*	49.1*	3.4%	4.6%	-10.9%
Clc1ccccc1-c1ccc(/C=N/Nc2nncc(-c3ccccc3)n2)o1	5.0%	7.6	25.9	-4.1%	0.0%	3.3%
O=c1ccc(-c2ccc([N+](=O)[O-])cc2)nn1-c1ccccc1	2.9%	-1.7	-5.3	3.2%	0.5%	-5.6%
C[C@@H]1CN(C(=O)c2ccc(OC3CCN(S(=O)(=O)N(C)C)CC3)cc2)C[C@H](C)O1	-6.3%	10.1	-2.1	-6.3%	-2.2%	-24.5%
CCC(CC)C(=O)Nc1ccccc1C(=O)OCc1cc(=O)n2nc(C3CCCCC3)sc2n1	-5.3%	/	/	/	/	/
O=C(Cc1ccccc1F)Nc1ccccc1-c1ccccc1	-0.2%	27.5*	69.5*	4.1%	0.7%	1.1%
CCOc1cc(N2CCOCC2)c(OCC)cc1NC(=O)COC(=O)COc1ccc(C#N)cc1	-2.3%	-2.5	-5.9	/	-0.9%	-3.9%
O=C(CSc1ccc2c(c1)OCCO2)Nc1ccc2c(c1)OCO2	1.2%	15.0*	-12.1	0.2%	5.1%	-17.9%
Cc1nnc2c3cnn(-c4ccc(Cl)cc4)c3ncn12	/	26.7*	77.3*	5.7%	3.9%	/
O=C(CSC(=S)N1CCCCC1)c1ccccc1	1.1%	23.1*	35.1	0.0%	?	2.5%
CC(C)(CO)NC(=O)c1ccc2nc(Cc3cccc(Cl)c3)oc2c1	1.1%	26.1*	25.7*	11.0%	2.9%	-19.5%

Source: PubChem BioAssay
